Compounds with a hit are over-represented: about 1.3% of the library has one in this group of screens.
MEP2-GFP yeast = modulators of TOR pathway MEP2-GFP in S. cerevisiae; S. cerevisiae MEP2-GFP strain, flow cytometry GFP, 3 h; 100% = DMSO control level; GFP response vs DMSO, % at 10 µM; 0.51% of 330,000 active; AID 2016;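 active means GFP response versus DMSO above a set limit, roughly screen mean plus 3 SD, cut at about 180% in these data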;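 further: median GFP fluorescence of the barcode-gated MEP2-GFP cells per well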
Efflux pump mplx = antifungal efflux pump inhibition, Nile Red retention; S. cerevisiae Candida pump triplex; inhibition, % at 10 µM; 0.44% of 330,000 active;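 active means plate passing quality check with inhibition over a set limit, or well fluorescence over plate mean plus 4 SD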;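 further: Nile Red retained in pooled yeast measured as flow cytometry median fluorescence; 0% = buffer negative control and 100% = Enniatin B positive control; higher means more Nile Red kept so more efflux inhibition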
AGP1-GFP MLPCN = alters AGP1-GFP fluorescence in TOR pathway yeast screen; S. cerevisiae AGP1-GFP multiplex flow cytometry, 3 h; GFP as percent of DMSO wells; GFP response vs DMSO, % at 10 µM; 0.02% of 320,000 active; AID 2066;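 active means GFP response relative to DMSO above a set limit, near screen average plus 3 SD, cut at about 150% in these data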;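 further: median GFP channel fluorescence of the gated AGP1 strain per well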
LAP4-GFP MLPCN = yeast TOR pathway LAP4-GFP modulation. GFP response vs DMSO, % at 10 µM. S. cerevisiae LAP4-GFP multiplex, flow cytometry GFP, 3 h; median GFP as percent of DMSO wells. 0.34% of 320,000 active. AID 2023;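 active means GFP response vs DMSO above a set limit, about the screen mean plus 3 SD, cut at about 150% in these data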
RPL19A-GFP yeast = modulators of TOR pathway RPL19A-GFP in S. cerevisiae; percent response vs DMSO, % at 10 µM; S. cerevisiae RPL19A-GFP strain, flow cytometry, 3 h; stronger effect = lower value; 0.3% of 330,000 active;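 active means percent response vs DMSO below 50%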;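 further: median channel GFP fluorescence of the barcoded RPL19A-GFP strain; ratio of sample median GFP to plate DMSO average so 100% = DMSO; lower means less RPL19A-GFP as with rapamycin TOR inhibition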
CIT2-GFP yeast = alters CIT2-GFP fluorescence in TOR pathway yeast screen; S. cerevisiae CIT2-GFP strain, flow cytometry, 3 h; 100 means same as DMSO wells; GFP response vs DMSO, % at 10 µM; 0.065% of 320,000 active;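 active means GFP response relative to DMSO above a set limit, near the screen mean plus 3 SD, cut at about 150% in these data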;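 further: ratio of well median GFP fluorescence to mean of DMSO wells on the plate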
Yeast cmpd fluor = counter-screen for efflux pump inhibitors: compound fluorescence. shares compounds with Efflux pump mplx. S. cerevisiae AD/pABC3, flow cytometry. fluorescence ratio to DMSO, % at 10 µM. 4% of 1,700 active;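 active means fluorescence ratio to DMSO above its plate's cutoff, the plate mean ratio plus 5 SD, cut at about 210% in these data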;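 further: unstained yeast with no Nile Red so the signal is compound autofluorescence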
CaMdr1 efflux inh = blocks the Candida albicans Mdr1 efflux pump in yeast. shares compounds with Efflux pump mplx. S. cerevisiae AD/CaMDR1, Nile Red efflux, flow cytometry. inhibition, % at 10 µM. 1% of 1,700 active. AID 588518; in the data active means inhibition above about 26%;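 further: 0% = DMSO vehicle and 100% = reference inhibitor; higher means more Nile Red retained so more efflux inhibition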
Cdr2 pump inh = blocks the Candida albicans Cdr2 efflux pump in yeast; shares compounds with Efflux pump mplx; S. cerevisiae AD/CaCDR2, Nile Red retention, flow cytometry; Nile Red retention ratio vs DMSO, % at 10 µM; 4% of 1,700 active; AID 588520; in the data active means Nile Red retention ratio vs DMSO above about 190%;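 further: higher ratio means more blocking of Cdr2 efflux of the dye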
Cdr1 pump inh = Candida Cdr1 efflux pump inhibition; AID 588522; inhibition, % at 10 µM; S. cerevisiae AD/CaCDR1, Nile Red efflux, flow cytometry; 1% of 1,700 active; shares compounds with Efflux pump mplx;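 active means inhibition above the screen-wide mean plus twice its standard deviation, cut at about 32% in these data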
Starred values were filed as active, the others as inactive; . = not tested or not shown.

SMILES | MEP2-GFP yeast | Efflux pump mplx | AGP1-GFP MLPCN | LAP4-GFP MLPCN | RPL19A-GFP yeast | CIT2-GFP yeast | Yeast cmpd fluor | CaMdr1 efflux inh | Cdr2 pump inh | Cdr1 pump inh
COc1cc(C)nc(NCc2ccccc2)n1 | 96.5 | 0.1 | 104.3 | 88.8 | 97.3 | . | . | . | . | .
Cc1ccc(/C=C/C(=O)OCC(=O)NCCN2C(=O)CSC2=O)cc1 | 106.2 | 0.0 | 105.5 | 102.3 | 101.7 | 104.1 | . | . | . | .
COc1ccc(CCN2C(=O)c3cccnc3C2=O)cc1OC | 94.8 | -0.1 | 99.4 | 92.9 | 96.4 | 101.3 | . | . | . | .
CCCOc1ccc(C(=O)N(Cc2cccs2)C2CCS(=O)(=O)C2)cc1 (configuration not stated) | 91.4 | 0.9 | 102.2 | 97.8 | 102.9 | 99.6 | . | . | . | .
Cn1cc(Br)c(C(=O)N/N=C/c2cc3ccccc3nc2Cl)n1 | 98.1 | 0.1 | 85.9 | 67.7 | 102.0 | 96.2 | . | . | . | .
COc1ccc(C(=O)OCC(=O)NCCN2C(=O)CSC2=O)cc1 | 93.1 | -0.1 | 95.9 | 93.8 | 88.9 | 88.0 | 107.8 | 0.1 | 91.4 | 0.0
O=C(c1ccc(F)cc1)c1cc2ccc(O)cc2oc1=O | 88.2 | 0.1 | 93.1 | 91.8 | 91.8 | 94.2 | . | . | . | .
CCOC(=O)c1ccccc1NC(=O)CSc1ccc(-c2cccnc2)nn1 | 96.2 | 1.5* | 86.7 | 130.6 | 91.5 | 73.9 | 86.5 | -0.1 | 91.1 | -0.1
O=C(Nc1sc2c(c1C(=O)O)CCC2)c1ccccc1Cl | 116.9 | 0.5* | 89.4 | 88.5 | 107.2 | 105.8 | 100.3 | -0.1 | 107.2 | 0.0
O=S(=O)(NCC(c1ccco1)N1CCc2ccccc2C1)c1ccc(Br)cc1 (configuration not stated) | 102.4 | -0.1 | 110.6 | 97.8 | 99.9 | 102.6 | . | . | . | .
COc1ccc(C(C)=O)cc1COC(=O)c1ccc2c(c1)OCO2 | 102.0 | 0.4 | 96.7 | 98.9 | 97.5 | 90.6 | . | . | . | .
Cc1ccccc1Sc1ccc(N)cn1 | 99.8 | -0.1 | 101.3 | 98.6 | 102.0 | 96.8 | . | . | . | .
Cc1ccc(C(=O)N2CCC3(CC2)Oc2ccc(Cl)cc2C(=O)C32CC(c3cccnc3)=NO2)s1 (configuration not stated) | 99.5 | 0.1 | 99.9 | 94.4 | 97.9 | 101.5 | 111.1 | 0.1 | 126.8 | -0.1
CCC(=O)Nc1c2c(nn1-c1ccc(F)cc1)CS(=O)(=O)C2 | 142.1 | -0.1 | 116.2 | 115.1 | 93.0 | 117.3 | . | . | . | .
CCOc1ccc(C2Nc3ccc4ccccc4c3-c3c2c(=O)oc2ccccc32)cc1 (configuration not stated) | 110.9 | 0.6* | 99.1 | 97.3 | 90.9 | 98.2 | 118.2 | 0.5 | 107.2 | 1.1
C=C[C@@H]1c2cc(C)ccc2N(S(=O)(=O)c2ccc(C)cc2)[C@H](c2ccc(OC(C)=O)cc2)C1(C#N)C#N | 85.0 | 0.3 | 67.8 | 76.0 | 90.2 | 95.6 | . | . | . | .
Cc1cc(C(=O)NNC(=O)CN2C(=O)NC(C)(c3ccccc3)C2=O)c(C)o1 (configuration not stated) | 94.1 | 0.1 | 101.5 | 100.9 | 95.3 | 89.9 | . | . | . | .

Screening results as filed in PubChem.
